Measurements: PubChem BioAssay (NCATS)
Results filed as inconclusive are left out. The source made the active and inactive calls. Calls come from the whole dose curve; as a rule, active = well fitted inhibition curve with a large enough effect; inconclusive = small, poorly fitted or top-dose-only effect; inactive = flat fitted curve, though single readings scatter.

assay: qHTS for Inhibitors of Plasmodium falciparum (7G8) proliferation (AID 504316); note: nearly all actives have a fitted effect of over 65% in size;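 for activity change, negative = inhibition: 0% = DMSO vehicle and -100% = 0.29 µM artemisinin full kill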; conditions: P. falciparum 7G8 in erythrocytes, SYBR Green DNA, 72 h; series mostly up to 6.7 µM; activity change, negative = inhibition: at the top concentration
From the text: Plasmodium falciparum is a virulent malarial parasite that kills 1-2 million people worldwide each year. Malaria not only inflicts tremendous suffering and morbidity on the human population, but has dramatically influenced the course of civilization with profound sociological and economic implications (Shah, S. 2010). Transmitted by mosquitoes, the sporozoite form of the parasite enters the blood stream to infect hepatocytes, where they become merozoites that infect red blood cells (erythrocytes). Within erythrocytes, merozoites begin a […] cycle of growth and division, after which the parasite is released to infect new red blood cells. Gametocytes, which form within erythrocytes as well, circulate in the bloodstream and are ingested by the mosquito, thereby completing the life cycle (see CDC website). To profile malarial lines for differential chemical responses and to identify inhibitors of malarial growth, an assay that measures P. falciparum growth and replication within erythrocytes was employed. This assay uses a DNA binding fluorescent dye (SYBR Green) to detect parasite DNA following cell lysis. Because mature erythrocytes lack DNA, only Plasmodium-derived DNA is detected. The P. falciparum line cp250, derived from a malarial isolate from Cambodia, (Mu, J., et al. 2010) was added to the panel of lines, Dd2, HB3, 7G8 and GB4 in this study. Laboratory of Assay Development and Screening Technology [ADST] and NIH Chemical Genomics Center [NCGC] Boston University, Chemistry Department, Center for Chemical Methodology and Library Development [CMLD-BU] NIH National Institute of Allergy and Infectious Diseases [NIAID]
ADST Assay Protocol Summary: The 1536-well SYBR Green viability assay was based on the method of Bennett et al (2004) and described previously in 1536-well format (Yuan J., et al. 2009). For screening 3 ul culture medium was dispensed into 1536 well black clear bottom plates (Aurora Biotechnologies) using a Multidrop Combi (Thermo Fisher Scientific Inc.), 23 nL compounds in DMSO were added by a pin transfer (Cleveland, P.H. and Koutz, P.J, 2005) using a pin tool-based delivery system (Kalypsys), and 5 ul of erythrocytes infected with P. falciparum one of five lines (cp250, Dd2, HB3, 7G8 or GB4, 0.3% parasitemia, 2.5% hematocrit final concentration) were added. The plates were incubated at 37C in a humidified incubator in 5% CO2 for 72 h, and 2 ul lysis buffer (20 mM Tris HCl, 10 mM EDTA, 0.16% saponin, 1.6% triton X, 10X SYBR Green I (supplied as 10,000X final concentration by Invitrogen) was added to each well. The plates were mixed for 25 sec with gentle shaking and incubated overnight at room temperature in the dark. The following morning, fluorescence intensity at 485(14) nm excitation and 535(25) nm emission wavelengths was measured on an EnVision (Perkin Elmer) plate reader. Plate reads were normalized relative to the control inhibitor (0.29 uM artemisinin) and vehicle (DMSO) wells present on each plate and then corrected by an algorithm using vehicle-only control plates at the beginning and end of the compound plate stack. References Shah, S. (2010). The Fever: how malaria has ruled humankind for 500,000 years. New York, Sarah Crichton Books. CDC web site, http://www.cdc.gov/malaria/about/biology/index.html Mu, J., Myers, R.A., Jiang, H., Liu, S., Ricklefs, S., Waisberg, M., Chotivanich, K., Wilairatana, P., Krudsood, S., White, N.J., et Plasmodium falciparum genome-wide scans for positive selection, recombination hot spots and resistance to antimalarial drugs Nature Genetics 2010, 42, pp 268-271 Bennett TN, Paguio, M., Gligorijevic, B., Seudieu, C., Kosar, A. D., Davidson, E., and Roepe, P. D. Novel, rapid, and inexpensive cell-based quantification of antimalarial drug efficacy Antimicrobial Agents Chemother. 2004, 48(5): pp 1807-10 Yuan J, Johnson RL, Huang RL, Wichterman J, Jiang HY, Hayton K, Fidock DA, Wellems TE, Inglese J, Austin CP, Su XZ. […]
Potency is the fitted concentration of half-maximal effect.

| Structure (SMILES) | Potency | activity change, negative = inhibition |
| --- | --- | --- |
| CC1(C)CC(=O)C2=C(C1)O[C@@]1(CCCCN3C(=O)c4ccccc4C3=O)Cc3cc(C#N)ccc3[C@H]2O1 | 1690 nM (active) | – |
| C=CCN1C(=O)C2(CC(C)=C[C@@H](C)O2)c2c(Br)cccc21 (stereo not given in full) | – | 7.91% (inactive) |
| O=C1[C@H]2[C@@H]3[C@@H](O)[C@H](O)CC(=NOCc4ccccc4)[C@H]3CC[C@H]2C(=O)N1C[C@@H]1CCCO1 | – | -0.815% (inactive) |
| CC1(OC(=O)CCc2ccccc2)C(=O)C=C2C=C(c3ccsc3)OC=C2C1=O (stereo not given) | – | 16% (inactive) |
| CC1=C2[C@H](O)[C@H]([C@@H](C)C(=O)NCCC(C)C)CC[C@@]2(C)C=CC1=O | – | 3.21% (inactive) |
| CC(C)(C)Nc1oc(-c2ccccc2)nc1C=Cc1ccccc1 | 1510 nM (active) | – |
| COC(=O)CCCC1=CC2=C(c3ccccc3)C(=O)C(C)(OC(=O)C3CCCC3)C(=O)C2=CN1c1ccc(OC)cc1 (stereo not given) | – | -12.4% (inactive) |
| COc1ccc(O[C@H]2C=C[C@@H](c3ccccc3)O[C@H]2CON=C(C)CCN2CCCc3nc(C)c(C)cc32)cc1 | 1510 nM (active) | – |
| COc1ccc([C@]23Cc4cc(OC)c(OC)cc4[C@H](O2)C2=C(CCCC2=O)O3)cc1 | 1510 nM (active) | – |
| COC(=O)C1C[C@@]23C(=NN=C(SC)C2N(C)c2ccc(OC)cc23)N1C(C)=O (stereo not given in full) | – | -5.48% (inactive) |
| CCN(CC)CCCN=C1NC(c2ccccc2)C(C(=O)OC)=C(C)N1CC (stereo not given) | – | 1.29% (inactive) |
| COC1=C[C@H](C(=O)NCCNC(C)=O)[C@H](C)[C@@H](c2ccccc2)CC1=O | – | 4% (inactive) |
| COC(=O)C1=C(C)N(Cc2ccccc2)C(=NCC(C)C)NC1c1cccc(F)c1 (stereo not given) | – | -12.1% (inactive) |
| CC(=O)c1ccc(OCc2ccccc2)c(C)c1O | – | 3.64% (inactive) |
| COC(=O)C1=C(C)N(Cc2ccccc2)C(=S)NC1c1ccccc1 (stereo not given) | – | -11.2% (inactive) |
| CC(C)=CCCC(C)=CCON=C1C[C@@H](O)[C@@H](O)[C@@H]2[C@H]3C(=O)N(Cc4ccc5c(c4)OCO5)C(=O)[C@@H]3CC[C@@H]12 | – | -15.9% (inactive) |
| Cc1cc(C)c2c(c1)CO[C@H]([C@H](O)CO)[C@H]2C=Cc1ccccc1 | – | -14.1% (inactive) |
| CCCCn1c(C)cc2c(c1=O)[C@H]1O[C@](CCCCN3C(=O)c4ccccc4C3=O)(Cc3ccccc31)O2 | 1690 nM (active) | – |
| CCCCc1cc2c(cn1)=C(OC(=O)CCC(=O)OC)C(C)(OC(=O)CC)C(=O)C=2 (stereo not given) | 1690 nM (active) | – |
| COC(=O)C1=C(C(=O)OC)[C@@H]2N(C)c3ccccc3[C@@]23C[C@@H](C(=O)OC)N(C(=O)NCCBr)C3=N1 | – | 6.11% (inactive) |

| Structure (SMILES) | Potency | activity change, negative = inhibition |
| --- | --- | --- |
| CCN1C(=NCc2ccc3c(c2)OCO3)NC(CCc2ccccc2)C(C(=O)OC)=C1C (stereo not given) | – | -11% (inactive) |
| COCCN1C(=O)N[C@@H](c2ccccc2)[C@H](C(C)=O)[C@H]1C | inactive | – |
| CC(=O)OC[C@H]1O[C@H](CCON=C[C@@H](C)[C@H](OCc2ccccc2)C(C)C)C=C[C@@H]1OC(C)=O | – | 1.52% (inactive) |
| CCCCCCc1cc2cc(OC)c(OC)cc2c2c(C(=O)OC)c(C(=O)OC)c(C(=O)OC)n12 | 1900 nM (active) | – |
| COC(=O)C1(C(=O)OC)CC=CCc2ccccc2[C@H]1C[N+](=O)[O-] | – | 1.39% (inactive) |
| COC(=O)[C@H](C=C[C@H](C)Cc1cc(Br)cc(OCc2ccccc2)c1OC)OCc1ccccc1 | – | 1.31% (inactive) |
| COC(=O)N[C@@H](c1ccco1)[C@]1(C(C)=O)CCCC1=O | – | 13.9% (inactive) |
| COc1ccc(O[C@H]2C=C[C@@H](c3ccccc3)O[C@H]2CON=C(C)CCN2CCCCc3nc(C)c(C)cc32)cc1 | 1510 nM (active) | – |
| COc1ccc(OC[C@@H]2CC3[C@@H](CC[C@@H](C)[C@H]3c3ccc(Br)cc3)C(=O)O2)cc1 (stereo not given in full) | – | 0.0643% (inactive) |
| CCCCCCCC1=CC2=C(Cl)C(=O)C(C)(OC(C)=O)C(=O)C2=CO1 (stereo not given) | – | 2.47% (inactive) |
| CCCC[C@]12Cc3cc(C#N)ccc3[C@H](O1)c1c(c3ccccc3oc1=O)O2 | – | -18.1% (inactive) |
| COc1ccc(-c2nc3c(c4c2C[C@H](c2ccccc2)OC4)CN(C(=O)c2cc(I)ccc2F)CC3)c(C)c1 | 1900 nM (active) | – |
| CC(=O)[C@H]1[C@H](CCc2ccccc2)NC(=O)N(Cc2ccccc2)[C@@H]1C | inactive | – |
| COC[C@H]1O[C@@H](c2c(OC)cc(OC)cc2OC)[C@H](OC)[C@@H](OC)[C@H]1OC | – | 1.01% (inactive) |
| C#C[C@@H]1C=C[C@H](Oc2ccc(OC)cc2)[C@H](CO)O1 | – | -4.01% (inactive) |
| C[C@@H](ON=C1[C@H]2CCn3c(=O)n(-c4ccccc4)c(=O)n3[C@@H]2[C@H](O)[C@@H]2O[C@H]12)c1cn([C@@H]2COC[C@@H]2O)nn1 | – | 9.84% (inactive) |
| C=C(C)C(=O)C=CC=Cc1ccccc1 | – | -11.8% (inactive) |
| COC(=O)C=C[C@H]1c2ccccc2[C@@H](OC)[C@@H]1C | inactive | – |
| CC(C)CON=C1C[C@@H](O)[C@@H](O)[C@@H]2[C@H]3C(=O)N(Cc4ccccc4)C(=O)[C@@H]3CC[C@@H]12 | – | -0.723% (inactive) |
| CC(=O)OC[C@H]1O[C@@H](ON=C[C@@H](C)[C@H](OCc2ccccc2)C(C)C)[C@@H](OC(C)=O)[C@@H](OC(C)=O)[C@@H]1OC(C)=O | – | -1.98% (inactive) |
